The test system of one assay is CRL-7250. In words: Cytotoxic Profiling of Annotated Libraries Using Quantitative High-Throughput Screening (AID 1296008). For max response: % is set by controls: 0 for no effect and ±100 for the full control effect. Note: nearly all actives have a fitted effect of over 60% in size. Note: potency is the fitted concentration of half-maximal effect. The settings on record: Five cell lines viability, CellTiter-Glo ATP luminescence, 48-72 h; max response: active compounds read low. The gist of the method: (§1)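 Cells exposed to compounds for 48 or 72 hr at 37 degrees Celsius. Viability read as ATP-coupled luminescence with CellTiter-Glo after 10 min at room temperature.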

For the next assay, the system named is HEK293. Described as above. The settings on record: Five cell lines viability, CellTiter-Glo ATP luminescence, 48-72 h; max response: active compounds read low. Put shortly: as §1
The test system of assay [1] is HaCat. The assay is described as above. Conditions: Five cell lines viability, CellTiter-Glo ATP luminescence, 48-72 h; max response: active compounds read low. The gist of the method: as §1
Another assay has as its system KB-3-1. Described as above. The settings on record: Five cell lines viability, CellTiter-Glo ATP luminescence, 48-72 h; max response: active compounds read low. The gist of the method: as §1
Assay [2] has as its system NIH3T3. The assay is described as above. Conditions: Five cell lines viability, CellTiter-Glo ATP luminescence, 48-72 h; max response: active compounds read low. The gist of the method: as §1
Assay [3] concerns HACAT. The assay is described as follows: qHTS assay to identify novel small-molecules to repurpose for Merkel cell carcinoma treatment (AID 1296009). Note: nearly all actives have a fitted effect of over 60% in size. The settings on record: MCC and control cell lines, CellTiter-Glo viability, 72 h; at 44.8 µM (top of the series) unless noted. Put shortly:
(§2)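 CellTiter-Glo luminescence after 72 hr compound exposure at 37 degree celsius gave cell viability. Libraries NPC and MIPE were run as 8- and 11-point dose responses; RLUs normalized to DMSO (negative) and no-cell (cytotoxicity) controls.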

Assay [4] deals with NIH3T3. The description is as above. Conditions: MCC and control cell lines, CellTiter-Glo viability, 72 h; at 44.8 µM (top of the series) unless noted. The gist of the method:
as §2

Another assay deals with C33A. In words: Primary qHTS to identify gynecologic anti-cancer compounds using libraries of approved drugs and bioactive compounds (AID 1345084). For activity change, negative = cytotoxicity: % is set by controls: 0 for no effect and ±100 for the full control effect. Note: nearly all actives have a fitted effect of over 55% in size. Note: potency is the fitted concentration of half-maximal effect. Conditions: Gynecologic cancer cell panel viability, ATPlite luminescence, 48 h; series mostly up to 57.5 µM. Put shortly: (§3)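 Cells, 1,000 per well, plated 16 h, then exposed 48 h at 37 C to compounds. Viability by ATPlite luminescence after 15 min at room temperature.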

The next assay has as its system CAOV3. Described as above. Conditions: Gynecologic cancer cell panel viability, ATPlite luminescence, 48 h; series mostly up to 57.5 µM. Put shortly: as §3
The test system of a further assay is CASKI. The assay is described as above. Conditions: Gynecologic cancer cell panel viability, ATPlite luminescence, 48 h; series mostly up to 57.5 µM. The gist of the method:
as §3

A further assay has as its system Es-2. The assay is described as above. Conditions: Gynecologic cancer cell panel viability, ATPlite luminescence, 48 h; series mostly up to 57.5 µM. Put shortly: as §3
In the next assay the test system is HeLa. The assay is described as above. Conditions: Gynecologic cancer cell panel viability, ATPlite luminescence, 48 h; series mostly up to 57.5 µM. The gist of the method:
as §3

The next assay deals with HEK293T. The assay is described as follows: qHTS assay to identify novel small-molecules to repurpose for Merkel cell carcinoma treatment (AID 1296009). Note: nearly all actives have a fitted effect of over 60% in size. The settings on record: MCC and control cell lines, CellTiter-Glo viability, 72 h; at 44.8 µM (top of the series) unless noted. Put shortly:
as §2

The values that follow come from PubChem BioAssay (NCATS).

Results filed as inconclusive are left out. Unmarked numbers belong to inactive results. Activity calls are given as the source filed them. Calls come from the whole dose curve; as a rule, active = well fitted curve in the direction sought with a large enough effect; inconclusive = small, poorly fitted or top-dose-only effect, or another doubt; inactive = no such curve, though single readings can be large; an effect the other way counts as inactive or inconclusive.

Regarding `COC1CC(OC2CCC3(C)C(=CCC4C3CCC3(C)C(C(C)OC5OC(COC6OC(CO)C(O)C(O)C6O)C(O)C(O)C5O)CCC43O)C2)OC(C)C1OC1OC(C)C(O)C(OC)C1O` (stereo not given), the results for the max response with CRL-7250, with HEK293 and in the assay with KB-3-1 were -7.32%, -6.75% and 9.26%, respectively. Also, the call in the assay with HaCat [1] and in the assay with NIH3T3 [2] was inactive. In addition, the outcome in the assay on HACAT [3] and in the assay on NIH3T3 [4] was “inactive [at 9.27 µM]” throughout. In addition, the activity change, negative = cytotoxicity in the assay on C33A is 6.28% [at 11.6 µM]; with CAOV3, 3.88% [at 11.6 µM]; in the assay on CASKI it was 4.6% [at 11.6 µM]; in the assay with Es-2 it was -3.02% [at 11.6 µM]; with HeLa, -1.19% [at 11.6 µM].
In the case of `CC(=O)O[C@H]1C[C@@H](OC(C)=O)C(C)(C)C2C[C@@H](O)[C@]3(C)C(CC[C@@]4(C)[C@H](C5=CC(=O)OC5O)C[C@H]5O[C@]543)[C@]21C` (stereo not given in full), the values for the max response in the assay on CRL-7250, in the assay on HaCat [1] and in the assay on KB-3-1 were 2.14%, -10.3% and 6.85%, respectively. The compound was called inactive in the assay on HEK293 and in the assay on NIH3T3 [2]. The outcome in the assay with HEK293T and with NIH3T3 [4] was “inactive [at 17.4 µM]” throughout. Besides, the Potency result with C33A, in the assay with CAOV3, with CASKI, in the assay on Es-2 and with HeLa was “inactive” each time.
Turning to `CCN1C[C@]2(OC(=O)c3ccccc3NC(C)=O)CC[C@H](OC)[C@@]34[C@@H]2C[C@@H]([C@@H]13)[C@@]1(O)C[C@H](OC)[C@H]2C[C@@H]4[C@]1(O)[C@H]2OC`, the max response is -8.79% in the assay on CRL-7250, -11.1% in the assay with HEK293 and 6.81% in the assay with KB-3-1. Further, the compound was classed as inactive in the assay with HaCat [1], in the assay with NIH3T3 [2], in the assay on HACAT [3] and in the assay on NIH3T3 [4]. Moreover, the Potency entry in the assay on C33A, in the assay with CASKI, in the assay on Es-2 and with HeLa was “inactive” each time.
In the case of `CC(N)Cc1c[nH]c2ccccc12` (stereo not given), the max response in the assay with CRL-7250 is -5.98%; with HaCat [1], -7.15%. The outcome with HEK293, with KB-3-1, in the assay with NIH3T3 [2] and in the assay with HEK293T was inactive. Also, the Potency entry with C33A, in the assay on CASKI, with Es-2 and in the assay with HeLa was “inactive” in each case.
For the compound `COC1C(O)C(C)OC(OC2C(CO)O[C@@H](O[C@@H]3CC4CCC5C(CC[C@]6(C)[C@@H](C7=CC(=O)OC7)CC[C@]56O)[C@@]4(C)[C@H](O)C3)C(O)C2O)C1O` (stereo not given in full), the Potency is 485 nM (active) in the assay on CRL-7250; 432 nM (active) with HEK293; 3430 nM (active) in the assay on HaCat [1]; 862 nM (active) in the assay with KB-3-1; 794 nM (active) in the assay on C33A; 2820 nM (active) in the assay with CAOV3. For the same compound, the Potency in the assay with CASKI is 2510 nM (active); in the assay with Es-2 it was 2820 nM (active); with HeLa, 2820 nM (active). Besides, in the assay with NIH3T3 [2], the call was inactive.
On to `COC1CC(OC2CCC3(C)C(CCC4C3CCC3(C)C(C5=CC(=O)OC5)C(OC(C)=O)CC43O)C2)OC(C)C1OC1OC(CO)C(O)C(O)C1O` (stereo not given), for which the Potency in the assay with CRL-7250 is 544 nM (active); in the assay with HEK293, 1220 nM (active); in the assay with HaCat [1] it was 2430 nM (active); with KB-3-1, 1090 nM (active); in the assay with C33A, 3160 nM (active); in the assay on HeLa, 2820 nM (active). Moreover, the result in the assay on NIH3T3 [2] was inactive. Also, in the assay on NIH3T3 [4], the outcome was “inactive [at 17.4 µM]”.
Regarding `CCC(C)(C#N)O[C@@H]1O[C@H](CO)[C@@H](O)[C@H](O)[C@H]1O` (stereo not given in full), the max response with CRL-7250 was -24.5%. Besides, the outcome with HEK293, with HaCat [1], in the assay on KB-3-1, with NIH3T3 [2], in the assay with HACAT [3] and with HEK293T was inactive. Further, the Potency result with C33A, with CASKI, in the assay on Es-2 and with HeLa was “inactive” each time.
With `N#C[C@@H](O[C@@H]1O[C@H](CO[C@@H]2O[C@H](CO)[C@@H](O)[C@H](O)[C@H]2O)[C@@H](O)[C@H](O)[C@H]1O)c1ccccc1`, the max response in the assay on CRL-7250 was 3.46%; in the assay on HEK293 it was 4.21%; with KB-3-1, 5.22%. Besides, the call in the assay on HaCat [1] and in the assay with NIH3T3 [2] was inactive. For the same compound, the outcome in the assay with HACAT [3] is “inactive [at 17.4 µM]”. Moreover, the Potency result in the assay on C33A, in the assay on CAOV3, in the assay on CASKI, with Es-2 and in the assay with HeLa was “inactive” in each case.
On to `CCN1C[C@]2(COC(=O)c3ccccc3N3C(=O)C[C@H](C)C3=O)CC[C@H](OC)[C@@]34[C@@H]5C[C@H]6[C@H](OC)[C@@H]5[C@](O)(C[C@@H]6OC)[C@](O)([C@@H](OC)[C@H]23)[C@@H]14`, for which the max response in the assay on CRL-7250 was -0.686%; in the assay with HEK293, 2.21%; in the assay on HaCat [1], -1.58%. For the same compound, the result with KB-3-1, with NIH3T3 [2] and in the assay on NIH3T3 [4] was inactive. Besides, the Potency result in the assay on C33A, in the assay with CASKI, with Es-2 and in the assay on HeLa was “inactive” in each case.
Take `CC(=O)OC12C(O)C(C)C3(O)C4C=C(C)C(=O)C4CC(CO)=CC3C1C2(C)C` (stereo not given): the results for the max response in the assay with CRL-7250, with HEK293 and in the assay with HaCat [1] were 1.13%, -4.3% and -13.8%, respectively. For the same compound, the call in the assay with KB-3-1 and with NIH3T3 [2] was inactive. The Potency entry in the assay with C33A, with CAOV3, in the assay with CASKI, with Es-2 and in the assay on HeLa was “inactive” each time.
Take `CC(C)C1(OO)C=C2C(=O)CC3C(C)(C(=O)O)CCCC3(C)C2CC1` (stereo not given): the max response in the assay with CRL-7250 is -0.339%; in the assay on HEK293, 2.31%; in the assay with KB-3-1, 7.41%. The outcome in the assay on HaCat [1], in the assay on NIH3T3 [2] and in the assay with HACAT [3] was inactive. The Potency result in the assay on C33A, in the assay on CAOV3, in the assay with CASKI, with Es-2 and in the assay with HeLa was “inactive” throughout.
Take `CCCCCOc1cc2c(cc1-c1cc(/C=C/C(=O)O)ccc1O)C(C)(C)CCC2(C)C`: the max response was -2.58% in the assay on CRL-7250 and -4.13% in the assay with NIH3T3 [2]. Besides, the outcome in the assay on HEK293, in the assay with HaCat [1], with KB-3-1, in the assay with HACAT [3] and in the assay with HEK293T was inactive. The Potency entry with C33A, with CASKI, in the assay with Es-2 and in the assay on HeLa was “inactive” each time.
As for `CCC1NC(=O)C2C(Cl)C(Cl)CN2C(=O)C(C(C)O)NC(=O)CC(c2ccccc2)NC(=O)C(CO)NC1=O` (stereo not given), the max response is 3.8% in the assay on CRL-7250, -1.23% with HEK293 and 4.16% in the assay on HaCat [1]. Moreover, the call in the assay on KB-3-1 and with NIH3T3 [2] was inactive. In addition, the outcome in the assay on NIH3T3 [4] is “inactive [at 17.4 µM]”. The Potency entry in the assay with C33A, with CAOV3, in the assay with CASKI, with Es-2 and with HeLa was “inactive” in each case.
With `C/C=C(\C)C(=O)OC1C(C)OC(OC2C(C)OC(OC3CCC4(C)C(=CCC5C4CCC4(C)C(C(C)OC6OC(COC7OC(CO)C(O)C(O)C7O)C(O)C(O)C6O)CCC54O)C3)CC2OC)C(O)C1OC` (stereo not given), the max response with CRL-7250 is -8.85%; in the assay on HEK293, -2.95%; in the assay on KB-3-1, 0.359%. For the same compound, the result in the assay on HaCat [1] and in the assay with NIH3T3 [2] was inactive. In addition, the outcome in the assay with HACAT [3] and in the assay on NIH3T3 [4] was “inactive [at 9.27 µM]” in each case. Further, the activity change, negative = cytotoxicity in the assay on C33A was 7.57% [at 11.6 µM]; in the assay on CASKI it was 9.44% [at 11.6 µM]; with Es-2, 4.35% [at 11.6 µM]; in the assay on HeLa, 3.42% [at 11.6 µM].
Take `COC(=O)C1(C)CCC(=O)C2(C)c3c(O)cc(C(C)C)cc3C(O)C(OC(C)=O)C12` (stereo not given): the max response with CRL-7250 is -1.03%; in the assay on HEK293 it was -0.554%; in the assay on HaCat [1] it was -0.878%; with KB-3-1 it was 0.842%. Besides, the outcome in the assay on NIH3T3 [2] was inactive. For the same compound, the outcome with NIH3T3 [4] is “inactive [at 17.4 µM]”. The Potency entry in the assay on C33A, with CAOV3, with CASKI, in the assay on Es-2 and in the assay with HeLa was “inactive” each time.
